Screening data from PubChem.
Only some compounds are listed: those with a hit (about 1.3% of all), similar ones and a draw of the others.
TrxR1 inh: qHTS Assay for Inhibitors of Mammalian Selenoprotein Thioredoxin Reductase 1 (TrxR1): qHTS; recombinant rTrxR1, NADPH fluorescence consumption, selenite substrate; Potency, µM (top dose mostly 114 µM), for the others: at the top dose activity change, negative = inhibition, hits mostly inhibitors; Thioredoxin reductase 1, cytoplasmic (Rattus norvegicus), O89049; AID 588453, 2011; 1% of 390,000 active; further: potency means the concentration at half of the fitted maximal effect; nearly all actives have a fitted effect of over 65% in size
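Rat TrxR1 (90 nM in the dispensed reagent) was pre-reduced with 400 uM NADPH for 5 min at room temperature, then incubated with compound for 15 min. After 400 uM selenite was added, NADPH fluorescence (Ex 340/Em 450 nm) was followed for 8 min.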
GCN5L2 inh: qHTS Assay for Inhibitors of GCN5L2; GCN5L2 HAT assay, ThioGlo1 CoA-SH fluorescence; AID 504327, 2011; 0.21% of 390,000 active; Histone acetyltransferase KAT2A (Homo sapiens), Q92830; Potency, µM (top dose mostly 58.9 µM), for the others: at the top dose activity change, negative = inhibition, actives largely listed as inhibitors; further: potency means the concentration at half of the fitted maximal effect
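GCN5L2 (20 nM) in 50mM HEPES pH 7.5, 0.1mM EDTA, 0.01% Tween-20 preincubated 15 min with compounds at room temperature. Reaction started with H3(1-25) 75uM, acetyl-CoA 70uM, ThioGlo1 50uM; CoA-thiol fluorescence (Ex340/Em540) read at 0 and 20 min.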
GALK inhibitor: qHTS Assay for Inhibitors of Human Galactokinase (GALK); P51570; Purified GALK, Kinase-Glo residual ATP luminescence; Potency, µM (top dose mostly 57.5 µM), inactives show top-dose activity change, negative = inhibition, most hits filed as inhibitors; 0.007% of 270,000 active; further: potency means the concentration at half of the fitted maximal effect
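The enzyme phosphorylates galactose (100 uM) using ATP (35 uM); inhibition is detected as higher residual ATP, quantified by bioluminescence after 1 h reaction at room temperature, pH 8.0.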
Giardia killer: Small Molecules that selectively kill Giardia lamblia: qHTS; Giardia lamblia trophozoite viability; activity change, % at 7.66 µM, hits read low; 0.15% of 340,000 active; AID 540267, 2011; in the data active means activity change below about -80%; inconclusive means between about -30% and that limit;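 further: parasites exposed to compound for two days anaerobically before the ATP read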
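Luminescence from cellular ATP indicates surviving trophozoites (100 cells/well) following 48 hrs anaerobic compound treatment at 37 deg C; signal develops 15-30 min at room temperature.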
Pin1 inhibitor: qHTS Assay to Find Inhibitors of Pin1; Pin1 FP peptide displacement, HiFluor488, 10 min; Potency, µM (series often up to 115 µM), without a hit: at the highest dose activity, negative = inhibition, actives largely listed as inhibitors; 0.009% of 390,000 active; active means well fitted inhibition curve with a large enough effect in the polarisation, with a control signal flat, not every such curve was filed as active; inconclusive means small, poorly fitted or top-dose-only effect, or effect the other way, or a change in a side signal; inactive means no such curve, though single readings can be large or run the other way; the % refers to the polarisation; further: potency means the concentration at half of the fitted maximal effect
TrxR1 substrate: qHTS Assay for Substrates of Mammalian Selenoprotein Thioredoxin Reductase 1 (TrxR1): qHTS; purified TrxR1 substrate turnover, NADPH consumption readout; Potency, µM (doses to about 114 µM), without a hit: at the top dose activity change, negative = substrate turnover; 0.01% of 390,000 active; AID 588456, 2011; further: potency means the concentration at half of the fitted maximal effect; nearly all actives have a fitted effect of over 50% in size
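Rat TrxR1, dispensed at 90 nM, was prereduced with 400 uM NADPH (final) for 5 min at ~22 deg C, then incubated with compound 15 min before 400 uM selenite. A first-read NADPH fluorescence drop versus no-compound background flagged substrates.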
* hit, by the source's call; u = inconclusive; x = not tested or not shown; [ ] = dose if it differs, or a comment. Unless noted, the call rests on the fitted dose curve; in most records, active means well fitted curve in the direction sought with a large enough effect; inconclusive means small, poorly fitted or top-dose-only effect, or another doubt; inactive means no such curve, though single readings can be large; an effect the other way counts as inactive or inconclusive. On the % scale 0 is the no-effect control and ±100 the full control effect.

SMILES	TrxR1 inh	GCN5L2 inh	GALK inhibitor	Giardia killer	Pin1 inhibitor	TrxR1 substrate
Cc1cc(OCC(=O)Nn2cnnc2)c(C)cc1Br	14µM*	-19%	0%	0	-11%	-9%
Cc1ccc(-c2nnc(NC(=O)c3ccc([N+](=O)[O-])o3)o2)c(C)c1	u	1%	x	-81*	1%	-18%
Fc1ccc(Nc2ccnc(-c3ccc4c(c3)OCO4)n2)cc1	x	28µM*	x	x	x	x
COc1ccc(NC(=O)c2ccco2)cc1NC(=O)c1cc(Br)ccc1Cl	7%[57.1 µM]	-3%	x	x	36%	-4%[57.1 µM]
CC(=O)Oc1ccccc1C(=O)Nc1ccccc1	1%[57.1 µM]	x	x	3	2%	6%[57.1 µM]
CCC(=O)O[C@H]1C(O[C@@H]2C(C)[C@H](O[C@H]3C[C@@](C)(OC)C(O)C(C)O3)C(C)C(=O)OC(CC)[C@@](C)(O)C(O)[C@H](C)C(=O)C(C)C[C@]2(C)O)OC(C)CC1N(C)C (stereo not given in full)	x	7.1µM*	x	x	x	x
O=C(CCN1C(=O)/C(=C\c2ccco2)SC1=S)Nc1ccc(C(=O)O)c(O)c1	40µM*	u	0%	7	u	-5%
Cc1ccc(NC(=O)CN2C(=O)N/C(=C/c3ccc(C)o3)C2=O)cc1	u	u	x	17	u	-7%
COc1ccc(C2C(O)C(c3c[nH]c4ccccc34)=NN2C(=O)CCl)cc1 (stereo not given)	13µM*	-15%	-7%	9	19%	-4%
COc1ccccc1-c1ccc(/C=C2\C=CC(=O)O2)o1	14µM*	-28%	-3%	-3	u	2%[57.1 µM]
Cc1ccccc1-c1nc(CS(=O)CC(=O)NC(C)CCc2ccccc2)c(C)o1 (stereo not given)	2.2µM*	-10%	0%	-3	-4%	9%
CC(=O)c1ccc(-c2ccc(C3C4C=CCCC4(C)C(=O)N3Cc3ccccc3)c(F)c2)cc1 (stereo not given)	29%	x	x	36	5%	8%[57.1 µM]
COc1ccccc1Nc1n[nH]c(=S)s1	-5%[57.1 µM]	6.3µM*	11%	9	-2%	12%[57.1 µM]
Cc1c(Cl)cccc1NC(CC(=O)c1ccccc1)C(=O)O (stereo not given)	3.5µM*	-13%	0%	-2	-12%	4%
CCC/C=C1\CCCOC(C(=O)NCc2ccc(C)o2)(C(F)(F)F)C1 (stereo not given)	u	x	x	8	-3%	-1%
CCN(CC)c1ccc2c(c1)oc(=O)c1c(Cl)cc(=O)oc12	35µM*	-12%	-13%	u	u	4%
Cc1cc(C)c2c(N)c(C(=O)Nc3ncc(C)s3)sc2n1	11%	-13%	2%	-108*	u	53%
CC[C@@]1(c2ccccc2OC)C(=O)N(C(=O)OC)N1C(=O)OC	u	-7%	x	-4	-2%	6%[57.1 µM]
COc1ccc(-c2noc(N3CCC(C(=O)NC(C)c4ccccc4)CC3)n2)cc1 (stereo not given)	2%[57.1 µM]	0%	x	-22	u	-1%[57.1 µM]
Cc1cc2c(cc(C(=O)OCC(=O)NCc3ccco3)n2C)s1	-15%	4%	2%	-1	12%	-2%
N#Cc1ccc(Oc2ncccn2)cc1	13%	x	x	5	0%	0%
Cc1ccccc1NC(=O)C(=Cc1ccc(C(=O)O)cc1)C(=O)Nc1ccccc1C	-25%	-6%	9%	-6	0%	-9%[57.1 µM]
CCCc1nc(N)sc1C(=O)OCC	11%[57.1 µM]	0.89µM*	-3%	1	-2%	6%[57.1 µM]
CCS(=O)(=O)c1oc(-c2ccc(F)cc2)nc1S(=O)(=O)c1ccccc1	0.5µM*	-8%	x	x	u	8%
Cc1cnc(C(=O)O)c[n+]1[O-]	x	46%	x	x	x	x
